Data taken from PubChem BioAssay (NCI).
Compounds without any hit were thinned out: in the full panel of roughly 79,000, 15% have a hit. Activity calls are given as the source filed them. No stated cut-off is given here; in the data, active means growth inhibition above about 70%; inactive means the rest.

Legend:
[1] = NCI Yeast Anticancer Drug Screen. Data for the rad52 strain (AID 147);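 further: 0% = growth of vehicle-treated control cultures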; conditions: S. cerevisiae rad52 mutant growth inhibition, stronger effect = higher value
Outline: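 Vehicle-treated cultures served as the reference for growth inhibition of compound-exposed yeast bearing a DNA repair mutation.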

[2] = NCI Yeast Anticancer Drug Screen. Data for the wt1 strain (AID 149);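 further: 0% = growth of vehicle-treated wt1 cultures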; conditions: S. cerevisiae wt1 strain (SPY 50644) growth inhibition, stronger effect = higher value
Outline: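 Measured: growth of wt1 yeast under compound versus vehicle treatment, reported as inhibition.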

[3] = NCI Yeast Anticancer Drug Screen. Data for the rad50EPP+ strain (AID 151);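 further: 0% = growth of vehicle-treated control cultures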; conditions: S. cerevisiae rad50 mutant strain, stronger effect = higher value
Outline: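 In this screen, rad50EPP+ yeast were exposed to compounds. Growth inhibition was scored against vehicle-treated controls.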

[4] = NCI Yeast Anticancer Drug Screen. Data for the mgt1 strain (AID 153); conditions: S. cerevisiae mgt1 mutant growth inhibition, stronger effect = higher value
Outline: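 mgt1 strain exposed; growth vs vehicle control recorded as inhibition.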

[5] = NCI Yeast Anticancer Drug Screen. Data for the rad50 strain (AID 155);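 further: 0% = growth of vehicle-only cultures of the same strain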; conditions: S. cerevisiae rad50 strain growth inhibition, stronger effect = higher value
Outline: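 Growth of the mutant yeast was measured after compound exposure and referenced to vehicle-treated cultures.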

[6] = NCI Yeast Anticancer Drug Screen. Data for the mec2-1 strain (AID 157); conditions: S. cerevisiae mec2-1 strain, stronger effect = higher value
Outline: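 Vehicle-treated cultures served as reference for growth inhibition of compound-exposed mec2-1 yeast.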

[7] = NCI Yeast Anticancer Drug Screen. Data for the sgs1 mgt1 strain (AID 161);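 further: 0% = growth of cultures given vehicle only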; conditions: S. cerevisiae sgs1 mgt1 strain, stronger effect = higher value
Outline: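 Mutant yeast exposed to compound; growth scored against vehicle-only wells.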

[8] = NCI Yeast Anticancer Drug Screen. Data for the CLN2oe strain (AID 163);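 further: 0% = growth of vehicle-only control cultures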; conditions: S. cerevisiae CLN2oe strain, stronger effect = higher value
Outline: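 Inhibition relative to vehicle-treated yeast is reported. Cells: strain with genetic alteration in cell-cycle control, grown with compound.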

[9] = NCI Yeast Anticancer Drug Screen. Data for the cln2 rad14 strain (AID 165);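 further: 0% = growth equal to vehicle treated cultures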; conditions: S. cerevisiae cln2 rad14 strain, stronger effect = higher value
Outline: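 Each compound was tested on cln2 rad14 yeast. Inhibition of growth was calculated against vehicle-exposed controls.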

[10] = NCI Yeast Anticancer Drug Screen. Data for the bub3 strain (AID 167); conditions: S. cerevisiae bub3 mutant strain, stronger effect = higher value
Outline: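 Whole-cell yeast assay. The mutant strain was incubated with compounds, and growth inhibition was determined by comparison with vehicle-treated cells.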

[11] = NCI Yeast Anticancer Drug Screen. Data for the wt2 strain (AID 169);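 further: 0% = growth of vehicle-treated yeast cultures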; conditions: S. cerevisiae wt2 strain growth inhibition, stronger effect = higher value
Outline: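 Inhibition of yeast growth was determined after compound treatment, normalised to controls receiving only vehicle.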

[12] = NCI Yeast Anticancer Drug Screen. Data for the mlh1 strain (AID 171);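 further: 0% = growth of vehicle-treated control cultures of the same strain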; conditions: S. cerevisiae mlh1 strain growth inhibition, stronger effect = higher value
Outline: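 Vehicle-normalised growth inhibition of a repair- or checkpoint-altered yeast strain following compound treatment.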

[13] = NCI Yeast Anticancer Drug Screen. Data for the sgs1 strain (AID 173);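 further: 0% = growth of vehicle-only control cultures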; conditions: S. cerevisiae sgs1 mutant, stronger effect = higher value
Outline: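 Screen format: yeast with repair or checkpoint alterations, compound exposure, growth read relative to vehicle.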

[14] = NCI Yeast Anticancer Drug Screen. Data for the mlh1 rad18 strain (AID 175); conditions: S. cerevisiae mlh1 rad18 strain growth inhibition, stronger effect = higher value
Outline: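 Vehicle-treated cultures served as the reference for growth inhibition in a yeast strain carrying DNA damage repair alterations exposed to each compound.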

[15] = NCI Yeast Anticancer Drug Screen. Data for the rad18 strain (AID 177); conditions: S. cerevisiae rad18 mutant growth inhibition, stronger effect = higher value
Outline: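 Test articles were incubated with altered yeast defective in DNA damage repair. Results are given as inhibition of growth versus vehicle.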

[16] = at 5.0 µM (retest, dose inferred, filed as 0.5)
[17] = at 50.0 µM (retest, dose inferred, filed as 5.0)

Measured: growth inhibition

O=C(c1ccc(Cl)cc1Cl)C(Cl)Cl
active: [1]; at 33.0 µM 74% | [1]; at 100.0 µM 98% | [2]; at 100.0 µM 98% | [3]; at 33.0 µM 94% | [3]; at 100.0 µM 96% | [4]; at 100.0 µM 99% | [5]; at 33.0 µM 79% | [5]; [17] 84% | [5]; at 50.0 µM 83.8% | [5]; at 100.0 µM 98% | [6]; at 33.0 µM 81% | [6]; [17] 82% | [6]; at 50.0 µM 85.5% | [6]; at 100.0 µM 98% | [7]; [17] 99% | [7]; at 50.0 µM 83.8% | [8]; at 100.0 µM 98% | [9]; [17] 98% | [10]; at 33.0 µM 80% | [10]; [17] 96% | [10]; at 50.0 µM 88.8% | [10]; at 100.0 µM 97% | [11]; at 33.0 µM 71% | [11]; at 100.0 µM 98% | [12]; at 33.0 µM 83% | [12]; at 100.0 µM 99% | [13]; at 33.0 µM 80% | [13]; at 100.0 µM 98% | [14]; [17] 75% | [14]; at 50.0 µM 88.5% | [15]; at 33.0 µM 76% | [15]; at 100.0 µM 98%
inactive: [1]; at 1.2 µM 4% | [1]; at 3.7 µM 0% | [1]; at 11.0 µM 14% | [2]; at 1.2 µM -1% | [2]; at 3.7 µM -6% | [2]; at 11.0 µM 3% | [2]; at 33.0 µM 56% | [3]; at 1.2 µM 40% | [3]; at 3.7 µM 53% | [3]; at 11.0 µM 65% | [4]; at 1.2 µM -21% | [4]; at 3.7 µM -34% | [4]; at 11.0 µM -13% | [4]; at 33.0 µM 68% | [5]; at 1.2 µM 11% | [5]; at 3.7 µM 11% | [5]; [16] 46% | [5]; at 11.0 µM 13% | [6]; at 1.2 µM -22% | [6]; at 3.7 µM -24% | [6]; [16] 40% | [6]; at 11.0 µM -9% | [7]; [16] 13% | [8]; at 1.2 µM -11% | [8]; at 3.7 µM -8% | [8]; at 11.0 µM -13% | [8]; at 33.0 µM 18% | [9]; [16] 68% | [9]; at 50.0 µM 53.6% | [10]; at 1.2 µM -20% | [10]; at 3.7 µM -11% | [10]; [16] -4% | [10]; at 11.0 µM 3% | [11]; at 1.2 µM -8% | [11]; at 3.7 µM -7% | [11]; at 11.0 µM 16% | [12]; at 1.2 µM -10% | [12]; at 3.7 µM 3% | [12]; at 11.0 µM 20% | [13]; at 1.2 µM -14% | [13]; at 3.7 µM -14% | [13]; at 11.0 µM 14% | [14]; [16] 34% | [15]; at 1.2 µM -30% | [15]; at 3.7 µM -34% | [15]; at 11.0 µM -1%
